# Several values for one entry are separate records, joined by “and”; a condition that tells them apart may be missing. Identical values can stand only once. Inconclusive results are not listed. Where a structure was tested more than once in an assay, its records may differ in their call. Activity calls are given as the source filed them. How the source made its calls: active means hit-call score of the fitted dose curve at least 0.9, where 1 is the maximum; inconclusive means response in the unintended direction; inactive means score below 0.9.
# What was measured:
# [1] = target: zebrafish Estrogen Receptor (ER1), esr1 (gene 259252) (UniProt P57717); assay: ATG_zfER1_XSP2: Attagene TRANS-FACTORIAL Multi-Species (XSP2) HepG2 Assay for zebrafish Estrogen Receptor (ER1) (AID 2283816)
# In short: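 HepG2 cells transiently transfected with a GAL4-UAS reporter and a chimeric zebrafish ER1-Gal4 construct, dosed 24 h. Reporter mRNA quantified by RT-PCR, labelling, HpaI digestion and capillary electrophoresis, relative to DMSO.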
# [2] = target: chicken Estrogen Receptor (ERa), ESR1 (gene 396099) (UniProt P06212); assay: ATG_chERa_XSP2: Attagene TRANS-FACTORIAL Multi-Species (XSP2) HepG2 Assay for chicken Estrogen Receptor (ERa) (AID 2283817);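 further: actives raise reporter signal above DMSO so AC50 reflects ER activation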
# In short: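 Transiently transfected HepG2 cells expressing chimeric chicken ERa-GAL4 reporter units, dosed 24 h with 3 nM 6-alpha-fluorotestosterone and 1.5 nM norgestrel present. Reporter mRNA measured by RT-PCR and capillary electrophoresis; gain-of-signal fitted relative to DMSO.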
# [3] = system: zebrafish Estrogen Receptor (ER2a), gene 317734; assay: ATG_zfER2a_XSP2: Attagene TRANS-FACTORIAL Multi-Species (XSP2) HepG2 Assay for zebrafish Estrogen Receptor (ER2a) (AID 2283818);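 further: hits raise reporter mRNA so AC50 reflects activation of zebrafish ER2a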
# In short: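 HepG2 cells transiently transfected with GAL4-UAS reporter units and chimeric zebrafish ER2a-Gal4, exposed 24 h; medium contains 3 nM 6-alpha-fluorotestosterone and 1.5 nM norgestrel. Reporter mRNA quantified by RT-PCR, HpaI digestion, capillary electrophoresis; gain versus DMSO.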
# [4] = system: frog Estrogen Receptor (ER), gene 398734; assay: ATG_frER1_XSP2: Attagene TRANS-FACTORIAL Multi-Species (XSP2) HepG2 Assay for frog Estrogen Receptor (ER) (AID 2283821);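 further: hits raise reporter mRNA above DMSO baseline so potency means agonist or activator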
# In short: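 HepG2 cells transiently transfected with GAL4-UAS reporter units expressing a chimeric frog ER-Gal4 protein; 24 h exposure. Reporter mRNA quantified by RT-PCR, fluorescent labelling and capillary electrophoresis; gain of signal fitted against DMSO baseline.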
# [5] = system: zebrafish Estrogen Receptor (ER2b), gene 317733; assay: ATG_zfER2b_XSP2: Attagene TRANS-FACTORIAL Multi-Species (XSP2) HepG2 Assay for zebrafish Estrogen Receptor (ER2b) (AID 2283823);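 further: fitted upward as reporter gain over DMSO so potency reflects activation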
# In short: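 HepG2 human liver cells transiently transfected with multiplexed GAL4-UAS reporter units expressing chimeric NR-Gal4 proteins; compounds dosed for 24 h. Reporter mRNA quantified by RT-PCR, 6-FAM labelling and capillary electrophoresis; gain-of-signal fitted against DMSO baseline.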
# [6] = target: GAL4 Transcription Factor (Internal Marker), GAL4 (gene 855828) (UniProt P04386); assay: ATG_GAL4_XSP2: Attagene TRANS-FACTORIAL Multi-Species (XSP2) HepG2 Assay for GAL4 Transcription Factor (Internal Marker) (AID 2283814);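 further: GAL4 reporter mRNA background control in MRTU transfected cells not a receptor target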
# In short: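 HepG2 cells transiently transfected with GAL4-UAS reporter units, stimulated with 3 nM 6-alpha-fluorotestosterone plus 1.5 nM norgestrel, dosed 24 h. Reporter mRNA by RT-PCR/capillary electrophoresis; gain-of-signal fit versus DMSO, background control.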
# [7] = system: turtle Androgen Receptor (AR), gene 101947425; assay: ATG_trAR_XSP2: Attagene TRANS-FACTORIAL Multi-Species (XSP2) HepG2 Assay for turtle Androgen Receptor (AR) (AID 2283815)
# In short: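 HepG2 cells transiently transfected with GAL4-UAS reporter units for chimeric NR-Gal4 receptors; 24 h dosing in presence of 3 nM 6-alpha-fluorotestosterone and 1.5 nM norgestrel. Reporter mRNA by RT-PCR and capillary electrophoresis, gain of signal versus DMSO.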
# [8] = system: chicken Androgen Receptor (AR), gene 422165; assay: ATG_chAR_XSP2: Attagene TRANS-FACTORIAL Multi-Species (XSP2) HepG2 Assay for chicken Androgen Receptor (AR) (AID 2283819);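 further: hits raise reporter mRNA above DMSO so potency is for activation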
# In short: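 HepG2 cells transiently transfected with chicken AR–GAL4 chimeric reporter constructs, stimulated with 3 nM 6-alpha-fluorotestosterone plus 1.5 nM norgestrel, dosed 24 h. Reporter mRNA quantified by RT-PCR and capillary electrophoresis; gain of signal fitted versus DMSO.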
# [9] = ATG_M_19_XSP2: Attagene TRANS-FACTORIAL Multi-Species (XSP2) HepG2 Assay for M32 Transcription Factor (Internal Marker) (AID 2283822)
# In short: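 Internal background marker in a multi-species nuclear receptor TRANS panel: transfected HepG2 cells exposed 24 h, with 3 nM 6-alpha-fluorotestosterone and 1.5 nM norgestrel present. Readout is RT-PCR of reporter transcripts resolved by capillary electrophoresis, gain-of-signal versus DMSO.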
# [10] = system: zebrafish Androgen Receptor (AR), gene 100005148; assay: ATG_zfAR_XSP2: Attagene TRANS-FACTORIAL Multi-Species (XSP2) HepG2 Assay for zebrafish Androgen Receptor (AR) (AID 2283825);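 further: hits raise reporter mRNA above DMSO so AC50 reflects agonist-type gain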
# In short: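 Zebrafish AR–GAL4 chimera transiently expressed with GAL4-UAS reporter in HepG2 cells, co-stimulated with 3 nM 6-alpha-fluorotestosterone and 1.5 nM norgestrel; 24 h dosing, reporter mRNA read by RT-PCR/capillary electrophoresis versus DMSO.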
# Chain of GAL4 Transcription Factor (Internal Marker), GAL4 (gene 855828) (P04386 whole entry, looked up, the tested form may be a part): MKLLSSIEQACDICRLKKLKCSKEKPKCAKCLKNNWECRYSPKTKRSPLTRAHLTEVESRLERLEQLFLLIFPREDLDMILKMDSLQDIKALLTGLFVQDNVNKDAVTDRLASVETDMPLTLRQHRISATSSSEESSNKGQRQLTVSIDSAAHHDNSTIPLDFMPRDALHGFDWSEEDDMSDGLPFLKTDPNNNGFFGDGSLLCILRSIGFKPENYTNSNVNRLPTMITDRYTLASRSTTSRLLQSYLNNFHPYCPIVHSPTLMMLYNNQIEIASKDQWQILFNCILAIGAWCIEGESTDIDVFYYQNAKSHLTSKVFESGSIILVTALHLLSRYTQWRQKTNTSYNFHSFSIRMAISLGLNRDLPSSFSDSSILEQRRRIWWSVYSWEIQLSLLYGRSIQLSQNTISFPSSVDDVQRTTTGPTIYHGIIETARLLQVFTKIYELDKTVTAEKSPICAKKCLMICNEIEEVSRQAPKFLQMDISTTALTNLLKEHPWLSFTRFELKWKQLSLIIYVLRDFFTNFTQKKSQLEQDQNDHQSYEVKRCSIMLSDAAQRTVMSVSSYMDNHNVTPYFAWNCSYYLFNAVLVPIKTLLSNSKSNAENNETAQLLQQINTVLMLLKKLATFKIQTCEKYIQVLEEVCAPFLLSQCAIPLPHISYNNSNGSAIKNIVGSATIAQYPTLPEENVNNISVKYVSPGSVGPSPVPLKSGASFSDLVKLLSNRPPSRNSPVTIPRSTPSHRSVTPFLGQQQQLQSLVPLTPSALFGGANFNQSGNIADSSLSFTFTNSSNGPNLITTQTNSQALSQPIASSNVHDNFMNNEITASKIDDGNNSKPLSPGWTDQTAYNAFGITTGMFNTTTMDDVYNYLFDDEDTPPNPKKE
# Chain of zebrafish Estrogen Receptor (ER1), esr1 (gene 259252) (P57717 whole entry, looked up, the tested form may be a part): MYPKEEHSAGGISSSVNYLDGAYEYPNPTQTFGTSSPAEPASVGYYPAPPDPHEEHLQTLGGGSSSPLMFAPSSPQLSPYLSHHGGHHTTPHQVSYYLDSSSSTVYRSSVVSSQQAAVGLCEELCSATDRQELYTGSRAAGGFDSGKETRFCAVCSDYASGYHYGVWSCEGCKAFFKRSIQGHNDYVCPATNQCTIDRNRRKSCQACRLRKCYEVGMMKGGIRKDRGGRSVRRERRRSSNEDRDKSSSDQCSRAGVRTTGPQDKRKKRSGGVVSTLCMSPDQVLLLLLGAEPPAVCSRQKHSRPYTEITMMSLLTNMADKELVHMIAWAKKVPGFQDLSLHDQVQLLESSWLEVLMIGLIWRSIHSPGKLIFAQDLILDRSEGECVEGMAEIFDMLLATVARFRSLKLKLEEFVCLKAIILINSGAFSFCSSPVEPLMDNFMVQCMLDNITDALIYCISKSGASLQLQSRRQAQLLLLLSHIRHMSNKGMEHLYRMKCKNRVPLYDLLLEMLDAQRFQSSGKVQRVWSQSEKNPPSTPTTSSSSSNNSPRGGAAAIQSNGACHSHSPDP
# Chain of chicken Estrogen Receptor (ERa), ESR1 (gene 396099) (P06212 whole entry, looked up, the tested form may be a part): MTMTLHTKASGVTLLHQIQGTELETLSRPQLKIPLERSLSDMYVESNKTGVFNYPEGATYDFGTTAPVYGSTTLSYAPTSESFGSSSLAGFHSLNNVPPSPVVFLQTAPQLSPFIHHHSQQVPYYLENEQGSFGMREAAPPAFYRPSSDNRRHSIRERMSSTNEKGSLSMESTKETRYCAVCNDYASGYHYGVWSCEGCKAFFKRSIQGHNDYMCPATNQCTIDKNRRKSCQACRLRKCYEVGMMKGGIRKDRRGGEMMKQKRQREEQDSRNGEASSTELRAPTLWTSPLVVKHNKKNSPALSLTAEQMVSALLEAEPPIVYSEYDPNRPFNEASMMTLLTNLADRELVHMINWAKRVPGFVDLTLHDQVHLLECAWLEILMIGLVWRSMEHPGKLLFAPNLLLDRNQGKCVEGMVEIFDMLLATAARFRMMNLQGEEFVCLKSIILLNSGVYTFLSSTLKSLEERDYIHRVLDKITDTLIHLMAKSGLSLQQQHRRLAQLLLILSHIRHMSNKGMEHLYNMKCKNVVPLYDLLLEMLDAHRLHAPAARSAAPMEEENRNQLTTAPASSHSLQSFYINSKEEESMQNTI
smiles,measurement,setting,value
CCCOCC(=Nc1ccc(Cl)cc1C(F)(F)F)n1ccnc1,outcome,[1],inactive
same,outcome,[2],inactive
same,outcome,[3],inactive
same,outcome,[4],inactive
same,AC50,[5],39.8 µM (active)
CCC(=O)Nc1ccc(Cl)c(Cl)c1,outcome,[1],inactive
same,outcome,[2],inactive
same,outcome,[3],inactive
same,AC50,[4],38 µM (active)
same,outcome,[4],inactive
same,AC50,[5],170 µM (active)
same,outcome,[5],inactive
CCC(CC)Nc1c([N+](=O)[O-])cc(C)c(C)c1[N+](=O)[O-],AC50,[1],7.37 µM (active)
same,outcome,[1],inactive
same,AC50,[2],5.63 µM (active) and 4.3 µM (active)
same,outcome,[3],inactive
same,AC50,[4],3.96 µM (active) and 5.7 µM (active)
same,AC50,[5],18.1 µM (active) and 7.12 µM (active)
CCOP(=S)(OCC)Oc1ccc2c(C)c(Cl)c(=O)oc2c1,outcome,[6],inactive
same,outcome,[2],inactive
same,outcome,[3],inactive
same,outcome,[4],inactive
same,AC50,[5],100 µM (active)
C#CC(C)(C)NC(=O)c1cc(Cl)cc(Cl)c1,outcome,[6],inactive
same,AC50,[2],3.34 µM (active)
same,outcome,[3],inactive
same,AC50,[4],27.6 µM (active)
same,outcome,[5],inactive
CCOP(=O)(NC(C)C)Oc1ccc(SC)c(C)c1 (configuration not stated),outcome,[6],inactive
same,outcome,[1],inactive
same,AC50,[2],31.1 µM (active)
same,outcome,[2],inactive
same,AC50,[3],100 µM (active)
same,outcome,[3],inactive
same,AC50,[4],148 µM (active) and 8.45 µM (active)
same,AC50,[5],65.5 µM (active) and 43.8 µM (active)
CCc1cccc(C)c1N(C(=O)CCl)C(C)COC (configuration not stated),outcome,[6],inactive
same,outcome,[7],inactive
same,outcome,[1],inactive
same,outcome,[2],inactive
same,outcome,[8],inactive
same,outcome,[5],inactive
C#CCC1=C(C)C(OC(=O)C2C(C=C(C)C)C2(C)C)CC1=O (configuration not stated),outcome,[1],inactive
same,outcome,[3],inactive
same,outcome,[4],inactive
same,outcome,[5],inactive
Nc1c(Cl)cc([N+](=O)[O-])cc1Cl,outcome,[6],inactive
same,outcome,[1],inactive
same,AC50,[2],26.8 µM (active)
same,outcome,[2],inactive
same,outcome,[3],inactive
same,outcome,[4],inactive
same,outcome,[9],inactive
same,AC50,[5],25.3 µM (active) and 49.6 µM (active)
COc1ccc(C(=CC(=O)N2CCOCC2)c2ccc(Cl)cc2)cc1OC,outcome,[6],inactive
same,AC50,[1],58.2 µM (active)
same,outcome,[1],inactive
same,outcome,[2],inactive
same,outcome,[3],inactive
same,outcome,[4],inactive
same,AC50,[5],100 µM (active) and 54.2 µM (active)
same,outcome,[10],inactive

# From PubChem BioAssay (EPA / NIEHS)
